The sample as a whole holds a higher share of hits than the screen did.
KDM5B inh: Primary screen for KDM5B Histone Demethylases FDH-coupled qHTS. Potency, µM (top dose mostly 57.7 µM), actives largely listed as inhibitors. 220,000 compounds, 2.6% hits. KDM5B demethylase, FDH-coupled NADH fluorescence (FDH is formaldehyde dehydrogenase). Lysine-specific demethylase 5B (Homo sapiens), Q9UGL1; active means well fitted inhibition curve with a large enough effect; further: 0% is about no effect; nearly all actives have a fitted effect of over 70% in size
Target sequence (Q9UGL1 whole entry, looked up): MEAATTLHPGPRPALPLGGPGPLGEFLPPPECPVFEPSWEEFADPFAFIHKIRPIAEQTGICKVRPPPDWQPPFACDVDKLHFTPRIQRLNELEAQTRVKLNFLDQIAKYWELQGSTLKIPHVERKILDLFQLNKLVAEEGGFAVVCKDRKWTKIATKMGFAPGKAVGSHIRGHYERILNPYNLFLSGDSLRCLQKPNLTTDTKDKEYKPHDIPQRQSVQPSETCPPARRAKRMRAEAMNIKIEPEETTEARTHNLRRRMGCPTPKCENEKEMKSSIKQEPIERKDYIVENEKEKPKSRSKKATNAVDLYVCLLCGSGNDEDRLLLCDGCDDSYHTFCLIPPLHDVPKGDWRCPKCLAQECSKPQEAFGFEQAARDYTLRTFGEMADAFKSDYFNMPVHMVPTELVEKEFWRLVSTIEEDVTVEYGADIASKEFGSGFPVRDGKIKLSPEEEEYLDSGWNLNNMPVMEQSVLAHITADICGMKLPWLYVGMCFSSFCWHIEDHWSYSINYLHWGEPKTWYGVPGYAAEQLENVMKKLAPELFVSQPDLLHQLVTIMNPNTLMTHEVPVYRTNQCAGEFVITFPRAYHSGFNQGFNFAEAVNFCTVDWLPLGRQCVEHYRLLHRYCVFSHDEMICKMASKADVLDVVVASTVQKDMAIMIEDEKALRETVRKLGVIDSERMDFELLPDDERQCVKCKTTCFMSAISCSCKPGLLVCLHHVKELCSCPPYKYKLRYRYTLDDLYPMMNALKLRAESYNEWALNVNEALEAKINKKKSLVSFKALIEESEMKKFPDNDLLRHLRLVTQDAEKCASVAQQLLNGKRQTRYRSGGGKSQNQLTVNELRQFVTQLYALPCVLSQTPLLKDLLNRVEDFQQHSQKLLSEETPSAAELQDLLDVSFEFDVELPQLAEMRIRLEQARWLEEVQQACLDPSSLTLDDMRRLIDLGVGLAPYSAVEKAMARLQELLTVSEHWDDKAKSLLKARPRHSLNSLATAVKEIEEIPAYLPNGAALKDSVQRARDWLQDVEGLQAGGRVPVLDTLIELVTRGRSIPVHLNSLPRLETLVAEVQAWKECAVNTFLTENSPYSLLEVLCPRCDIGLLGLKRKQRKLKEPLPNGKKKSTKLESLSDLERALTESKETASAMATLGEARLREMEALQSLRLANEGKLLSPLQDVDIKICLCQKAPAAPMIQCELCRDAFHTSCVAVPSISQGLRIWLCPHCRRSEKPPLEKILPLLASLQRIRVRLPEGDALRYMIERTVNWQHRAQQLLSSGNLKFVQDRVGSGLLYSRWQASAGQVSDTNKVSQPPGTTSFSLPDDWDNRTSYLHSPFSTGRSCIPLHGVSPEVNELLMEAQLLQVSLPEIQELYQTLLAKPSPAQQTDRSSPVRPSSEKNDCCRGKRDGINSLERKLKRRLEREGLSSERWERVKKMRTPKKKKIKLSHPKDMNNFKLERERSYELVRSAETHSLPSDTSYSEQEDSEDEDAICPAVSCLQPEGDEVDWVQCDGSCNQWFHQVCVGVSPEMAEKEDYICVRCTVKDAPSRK
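Coupled FDH/NAD⁺ fluorescence readout. KDM5BΔAP 200 nM final; compound titration, 10 min RT preincubation; substrate mix 12.5 µM H3K4me3, 25 µM 2-OG, 50 µM Fe(II), 100 µM ascorbate, 0.25 mM NAD⁺, 0.25 U/mL FDH; ΔRFU over 30 min.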
Starred values were filed as active, the others as inactive. Potency means the concentration at half of the fitted maximal effect.

For Clc1ccccc1C1(c2ccnc(-c3ccccc3)n2)CCNCC1 the results were KDM5B inh inactive.
CN1CC(=O)N(c2ccccc2F)Cc2c(NCCc3ccccc3F)ncnc21 was read as KDM5B inh inactive.
Screening COc1ccc(C2(C(=O)N3CCCC(c4nc(-c5cccnc5)no4)CCNC(=O)CC3)CC2)cc1 (centres undefined) returned KDM5B inh inactive.
CN1CCN(Cc2nc(C3(O)CCN(C4COC4)CC3)cs2)CC1 was read as KDM5B inh inactive.
For Cn1cncc1CNC(=O)c1nc(-c2cccc(N3CCOCC3)c2)cc2c1ccn2C the results were KDM5B inh inactive.
O=C(c1ccc2c(c1)OCO2)N1CCn2c(nnc2-c2ccccc2)C1 was read as KDM5B inh inactive.
`N#Cc1cccc(CN2CCC[C@H]2c2nc(-c3ccc(OC4CCCCC4)nc3)no2)c1` gave KDM5B inh inactive.
Screening c1cncc(Nc2cc3c(cn2)CN(Cc2ccsc2)CCN3)c1 returned KDM5B inh inactive.
`CCOC(=O)c1cccnc1N1C[C@H]2OC(=O)N(Cc3ccccn3)[C@H]2C1` gave KDM5B inh 28µM*.
COc1ccc(-c2nnc3n(CCc4ccccc4)c(=O)c4ccccc4n23)cc1 was read as KDM5B inh inactive.
COC[C@@H]1CN(c2cnccn2)C[C@H]1C(=O)N1CCc2ccccc2C1 was read as KDM5B inh 20µM*.
For O=C(c1ccoc1)N1CCC(N2C(=O)C(O)C23CCCCC3)CC1 (centres undefined) the results were KDM5B inh inactive.
For Cc1ccc2c(c1)N(CCC(=O)NCCCN1CCCC1)C(=O)C(C)O2 (centres undefined) the results were KDM5B inh inactive.
N#Cc1ccc(/C=C/c2ccc3c([N+](=O)[O-])cccc3n2)cc1 was read as KDM5B inh inactive.
`COCc1ccc2c(c1)c(OC(C)(C)C(=O)NCc1ccncc1)nn2Cc1cccnc1` gave KDM5B inh inactive.
CNc1nc2c(s1)C[C@]1(C)CCC([C@H](C)C(=O)N3CCSCC3)[C@H](O)[C@H]1[C@@H]2C (some centres undefined) was read as KDM5B inh inactive.
Cc1cccc(NS(=O)(=O)c2c(C)nn(C)c2C)c1C was read as KDM5B inh inactive.
`CCOc1ccccc1CN1CCNC(=O)C1CC(=O)N(C)Cc1nonc1C` (centres undefined) gave KDM5B inh inactive.
`Cc1noc(C)c1[S+](=O)([O-])N1CCC2(CC1)CC(=O)c1ccccc1O2` gave KDM5B inh 20µM*.
For COC(=O)CN1C(=O)[C@@H]2C[C@@H](O)CN2C2(CN(C3CCN(C)CC3)C2)C1=O the results were KDM5B inh inactive.
For O=C(Nc1ccc2cn[nH]c2c1)c1ccc2c(c1)OCCN(c1ccccc1)C2 the results were KDM5B inh 32µM*.
For NNC1CCCC1O (centres undefined) the results were KDM5B inh inactive.
`CN1CCN(C(=O)CCC[C@@H]2[C@H]3CCCN4CCC[C@@H](CN2Cc2ccccc2)[C@@H]34)CC1` gave KDM5B inh 32µM*.
Screening O=C(NCC1CCN(C2CCCC2)C1)Nc1ccccc1Cl (centres undefined) returned KDM5B inh inactive.
For Cc1cc(CNC(=O)C(C)Cn2nc(C)nc2C)c2[nH]c(-c3ccccc3)c(C)c2c1 (centres undefined) the results were KDM5B inh inactive.
For COc1cc(=O)n2c(c1C(=O)Nc1ccc(Br)cc1)CCCC2 the results were KDM5B inh inactive.
`O=C(N[C@H]1CO[C@H]2[C@@H]1OC[C@@H]2Nc1nccc(-c2ccco2)n1)c1ccco1` gave KDM5B inh 40µM*.
For COc1cccc(Nc2ncc3c(n2)C(C)(C(=O)NCCCn2ccnc2)CC3)c1 (centres undefined) the results were KDM5B inh inactive.
`O=C1CCCC2=C1C(c1cc(Cl)c(O)c(Cl)c1)C1=C(CCCC1=O)O2` gave KDM5B inh inactive.
`O=C(NCc1noc(-c2ccccc2)n1)c1ccc(Br)o1` gave KDM5B inh inactive.
CNC(=O)C(C)(C)N1CCC[C@H]1C(=O)NC1CCCC1 was read as KDM5B inh inactive.
CCc1nc2nccc(-c3ccc(OC)c(OC)c3)n2n1 was read as KDM5B inh 20µM*.
For CCc1c(C)nn(CC(=O)N2CC[C@@](O)(CCOC)[C@H](C)C2)c1C the results were KDM5B inh inactive.
`O=C(NC1CCN(c2cc(-c3cccs3)[nH]n2)CC1)c1cc(Cl)ccc1F` gave KDM5B inh inactive.
`O=C(N[C@H]1CCN2C(=O)c3cc(-c4ccccc4F)ccc3NC(=O)[C@H]12)C1CCCC1` gave KDM5B inh inactive.
Screening CN(C)c1ncc2c(n1)C(C)(C(=O)NCc1ccc3c(c1)OCO3)CCC2 (centres undefined) returned KDM5B inh 32µM*.
For Cc1cc(C)cc(C(=O)N2CCN(Cc3nc(N)c4ccccc4n3)CC2)c1 the results were KDM5B inh inactive.
Cn1cccc1CN1CCC2(CC1)CC(=O)c1ccc(Cl)cc1O2 was read as KDM5B inh inactive.
For O=C(NC1CCCN(c2cc(-c3ccccc3)[nH]n2)C1)c1ccc2c(c1)OCO2 (centres undefined) the results were KDM5B inh inactive.
Screening Cc1cn2nc(C(=O)N3CCN(c4ccccc4F)CC3)cc2c(N2CCCC2)n1 returned KDM5B inh 32µM*.
`O=C(NCc1cccc(F)c1)c1ccc(CN2C(=O)CSc3ncccc32)cc1` gave KDM5B inh inactive.
Cn1c(NCc2ccc3c(c2)OCO3)nc2c1c(=O)n(Cc1ccccc1)c(=O)n2C was read as KDM5B inh inactive.
Screening COc1c(CNCC(O)COc2ccccc2)c(C(C)C)nn1C (centres undefined) returned KDM5B inh inactive.
For CCCCn1c(=O)[nH]c(=O)c2c1nc(-c1csnn1)n2CCC(C)C the results were KDM5B inh inactive.
`COc1ccc(C(=O)N2CCC3(CC2)CC(N(C(=O)c2ccccc2)C2CC2)CCO3)cn1` (centres undefined) gave KDM5B inh inactive.
Screening O=C(Nc1ccccc1-c1nc(Cc2ccccc2)no1)c1cccnc1 returned KDM5B inh inactive.
For CCOCCCNC(=O)c1c(C)noc1-c1ccc(OC)cc1 the results were KDM5B inh inactive.
`CC(C)C[C@@H]1N[C@H](C(=O)NCCN(C)C)Cc2cn(CC3CC3)c3cccc1c23` gave KDM5B inh 28µM*.
